# Assay outcomes (PubChem BioAssay)
# CtBP-E1A blk = CtBP/E1A binding inhibition; activity change, % (concentration not given with the values); AID 651724; hit rate 0.49% among 340,000; AlphaScreen GST-E1A/His-CtBP binding, 1536-well; stronger effect = lower value; in the data active = activity change below about -65%; inconclusive = mostly about -30% to -63%
#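 AlphaScreen with 125 nM GST-E1A and 125 nM His-CtBP (5X stocks) in Tris pH 8.0, 300 mM NaCl, BSA, Tween 20, TCEP. Compounds preincubated 2 h at 37 deg C, then glutathione donor/nickel acceptor beads added for 1 h at 37 deg C in dark.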
# TDP1 inh = inhibitors of human tyrosyl-DNA phosphodiesterase TDP1 | Q9NUW8 | recombinant TDP1, AlphaScreen DNA substrate cleavage | Potency, µM (titrated, usually from 130 µM), without a hit: at the highest dose activity change, negative = inhibition, usual class: inhibitors | hit rate 0.28% among 350,000; also: potency is read from the fitted curve at half-maximal effect; nearly all actives have a fitted effect of over 40% in size
# Target sequence (Q9NUW8 whole entry, looked up): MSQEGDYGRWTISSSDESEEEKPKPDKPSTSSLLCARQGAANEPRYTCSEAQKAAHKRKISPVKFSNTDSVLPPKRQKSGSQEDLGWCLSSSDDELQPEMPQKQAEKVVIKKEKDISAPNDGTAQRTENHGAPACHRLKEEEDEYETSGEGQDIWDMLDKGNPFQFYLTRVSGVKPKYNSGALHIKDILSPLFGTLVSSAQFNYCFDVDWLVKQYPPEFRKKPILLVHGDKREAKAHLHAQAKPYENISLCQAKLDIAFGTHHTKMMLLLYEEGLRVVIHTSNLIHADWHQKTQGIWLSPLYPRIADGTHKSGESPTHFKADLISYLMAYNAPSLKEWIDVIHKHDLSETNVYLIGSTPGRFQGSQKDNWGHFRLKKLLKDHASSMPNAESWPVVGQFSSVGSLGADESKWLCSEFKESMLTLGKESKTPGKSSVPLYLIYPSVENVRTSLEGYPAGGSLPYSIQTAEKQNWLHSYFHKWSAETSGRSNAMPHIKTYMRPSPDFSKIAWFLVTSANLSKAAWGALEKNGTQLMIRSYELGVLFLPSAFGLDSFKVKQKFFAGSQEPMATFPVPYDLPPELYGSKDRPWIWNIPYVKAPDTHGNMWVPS
#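 Here, a 5' biotin and 3' phosphotyrosine-FITC DNA oligonucleotide reports Tdp1 activity: intact substrate bridges AlphaScreen beads, while cleavage leaves a 3' phosphate and drops signal. All incubations at room temperature.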
# IL1B secr inh = inflammasome signaling inhibition, IL-1 beta readout | THP-1 LPS/ATP IL-1B secretion, AlphaLISA, 16 h; stronger effect = lower value | activity change, % at 57.5 µM | hit rate 4.7% among 360,000; in the data active = activity change below about -50%; inconclusive = mostly about -30% to -49%
#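 Secreted IL-1B measured by AlphaLISA bead assay after 16 h compound exposure of THP-1 cells; compounds (final up to 57.5 uM) added 1 h before LPS (250 ng/mL) and ATP (1.25 mM) stimulation; lower signal means less secretion.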
# DT40 TDP1 CPT = DT40-hTDP1 cell growth loss with CPT; chicken DT40 Tdp1-/-;hTDP1 cells + 20 nM CPT, ATP luminescence, 48 h; Potency, µM (series often up to 46.2 µM), for the others: at the top dose activity change, negative = growth inhibition, hits mostly inhibitors; hit rate 12% among 420,000; AID 686979; also: potency is read from the fitted curve at half-maximal effect; nearly all actives have a fitted effect of over 55% in size
#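 Chicken DT40 Tdp1-/- cells stably complemented with human TDP1 were seeded at 400 cells/well in medium containing 20 nM camptothecin, exposed to pin-transferred compounds, and grown at 37 °C for at least 48 hr. Viability was read as ATP luminescence.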
# Six1-Eya2 inh = Six1/Eya2 interaction inhibition | Q15475+O00167 | AID 651725 | hit rate 0.56% among 360,000 | activity change, % (concentration not given with the values) | AlphaScreen GST-Six1/His-Eya2 binding, biochemical; stronger effect = lower value; in the data active = activity change below about -65%; inconclusive = mostly about -30% to -63%
#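 Six1/Eya2 binding was read as AlphaScreen signal after compounds were pinned into GST-Six1 plus His-tagged Eya2 (5X stock 250/500 nM) in pH 8.0 Tris/NaCl/TCEP buffer, beads added, then incubated 1 h, 37 C, dark.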
# DT40 TDP1 no CPT = qHTS for Inhibitors of human tyrosyl-DNA phosphodiesterase 1 (TDP1): qHTS in cells in absence of CPT; DT40 Tdp1-/- hTDP1 cells, no CPT, ATP luminescence, 48 h; hit rate 15% among 420,000; Potency, µM (doses to about 46.2 µM), for the others: at the highest dose activity change, negative = growth inhibition, usual class: inhibitors; AID 686978, 2013; also: potency is read from the fitted curve at half-maximal effect; nearly all actives have a fitted effect of over 55% in size
#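 Chicken DT40 Tdp1-/- cells stably complemented with human TDP1 were seeded at 400 cells/well with DMSO in place of 20 nM camptothecin. After compound pinning, cells grew at least 48 hr at 37 °C; viability read by CellTiter-Glo luminescence.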
# * hit, by the source's call; ? = inconclusive; / = no result given; [ ] = dose if it differs, or a comment. An excerpt weighted towards active compounds, which were near 18% of everything screened. Unless noted, calls follow the shape of the dose curve; as a rule, active = well fitted curve in the direction sought with a large enough effect; inconclusive = small, poorly fitted or top-dose-only effect, or another doubt; inactive = no such curve, though single readings can be large; an effect the other way counts as inactive or inconclusive. % is scaled to controls: 0 for no effect and ±100 for the full control effect.
SMILES,CtBP-E1A blk,TDP1 inh,IL1B secr inh,DT40 TDP1 CPT,Six1-Eya2 inh,DT40 TDP1 no CPT
COCCNC(=O)C(c1ccccc1)N(CCOC)C(=O)Cn1nnc2ccccc21 (stereo unspecified),1,4%,28,-7%,1,-12%
COC(=O)[C@@]1(Sc2ccc(C)cc2)CC(=O)N(c2ccc(Cl)cc2)[C@@H]1c1ccccc1,0,/,18,?,-2,21µM*
Cc1cc(-c2c(C)[nH]n(-c3ccccc3)c2=O)n[nH]1,-30,12%,-2,2.9µM*,-29,4.1µM*
CCOC(=O)C1CCN(C(c2cc3ccc(C)c(C)c3[nH]c2=O)c2nnnn2C2CCCCC2)CC1 (stereo unspecified),25,8%,-9,?,17,?
COc1cccc(NC(=S)NN2CCN(C)CC2)c1,8,4%,21,29µM*,5,0%
O=C(NCc1ccccc1Cl)c1cc2c(s1)-c1ccccc1SC2,/,-13%,/,?,/,?
COc1ccc(S(=O)(=O)CC(=O)c2cc3cc(Br)ccc3oc2=O)cc1,/,6%,3,?,-11,12µM*
COc1ccc(C2c3cc(OC)c(OC)cc3CC(=O)N2c2ccc(C)cc2)cc1 (stereo unspecified),/,4%,/,13µM*,/,21µM*
Cc1nnc2c(N3CCN(CCO)CC3)nc3ccccc3n12,/,/,-5,16%,-1,-17%
Cc1c(C(=O)NCc2ccccn2)oc2ccc(S(=O)(=O)N3CCC4(CC3)OCCO4)cc12,-14,11%,0,10%,-21,-19%
Cc1cc(C)c(C#N)c(Cl)n1,7,2%,20,10%,12,3%
CC1=C(CC[C@@H](C)CO)OC2CC3C4CCC5CC(O)CCC5(C)C4CC(=O)C3(C)C12 (stereo partly specified),8,/,-66*,?,-2,?
O=C(Nc1nc(-c2ccccn2)cs1)Nc1ccc(F)cc1F,?,9%,-83*,4.6µM*,?,2.9µM*
O=C(c1ccc2c(c1)N(Cc1ccc(F)cc1)CCS2)N1CCN(c2ccccc2)CC1,/,4%,/,21µM*,/,23µM*
CCOC(=O)C1(C(F)(F)F)N=C(C(F)(F)F)Nc2ccccc21 (stereo unspecified),-7,4%,16,3%,-7,-1%
COc1ccc(C2c3c(n(C)c4ccccc34)C(=O)N2CC(=O)Nc2ccc(C)cc2Cl)cc1 (stereo unspecified),/,6%,/,?,/,?
CC(=O)Oc1ccc(-c2ccc(C(=O)Nc3cccc(S(=O)(=O)N4CCOCC4)c3)cc2)cc1,1,0%,-119*,23µM*,-23,16µM*
CCOC(=O)c1ccc(NC(=O)CCc2nc(-c3cccc(C)c3)no2)cc1,8,0%,?,?,7,16µM*
O=C(CN1CCN(S(=O)(=O)N2CCCCC2)CC1)Nc1ccc(Br)cc1,-1,0%,-5,?,3,16µM*
